# According to PubChem BioAssay (NCI):
# Compounds without any hit were thinned out: in the full panel of roughly 79,000, 15% have a hit. Active and inactive are the calls of the source. No stated cut-off is given here; in the data, active means growth inhibition above about 70%; inactive means the rest. Where a SMILES comes first, the peptide text is derived from it. [ ]: non-standard residue; d: D form. The star is where a group is joined. ξ: configuration not given here. Boc = CC(C)(C)OC(=O)*; ξV = CC(C)C(N)C(=O)O; OBn = c1ccc(CO*)cc1
# Test: NCI Yeast Anticancer Drug Screen. Data for the bub3 strain (AID 167)
# Conditions: S. cerevisiae bub3 mutant strain, at 50.0 µM, active compounds read high
# How it was run: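 In this screen, a yeast mutant lacking normal mitotic checkpoint function is challenged with compound. Relative growth versus vehicle gives the inhibition value.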
row,Structure (SMILES),growth inhibition
1,O=c1[nH]cc(SSc2c[nH]c(=O)[nH]c2=O)c(=O)[nH]1,29.9% (inactive)
2,O=C1CN(c2cccc(Cl)c2)C(=O)CN1CCN1CC(=O)N(c2cccc(Cl)c2)CC1=O,-37.5% (inactive)
3,COc1cc(OC)cc(N(C)Cc2cnc3nc(N)nc(N)c3c2C)c1,12.3% (inactive)
4,Cc1ccc(S(=O)(=O)NNCCC#N)cc1,-4.9% (inactive)
5,C1#CCSCC#CCSC1,40% (inactive)
6,Clc1ccc(/C=C/c2nc3ccccc3s2)cc1Cl,27.2% (inactive)
7,Cc1c(NC=O)c(=O)n(-c2ccccc2)n1C,14.4% (inactive)
8,Nc1ncnc2c1ccn2C1OC2COP(=O)(O)OC2C1O (stereo not drawn),-18.3% (inactive)
9,CC(/C=C/C=C/C=C/C=C/C=C/C(O)=C1/C(=O)C(CCC(=O)O)N(C)C1=O)=C\C(C)C(OC1CC(O)C(O)C(C)O1)C(C)C (stereo not drawn),-10.1% (inactive)
10,COc1cccc(-c2nnc(-c3cccc(OC)c3)o2)c1,25.5% (inactive)
11,COc1ccc2c(C#N)cc3c4ccccc4ncc3c2c1,-4.35% (inactive)
12,CC(=O)CC(=O)NCc1ccccc1,1.55% (inactive)
13,CC(O)c1ccccc1Br (stereo not drawn),-36.5% (inactive)
14,O=C(NC(Cc1ccccc1)C(=O)O)c1ccccc1 (stereo not drawn),6.7% (inactive)
15,CC(C)C(NC(=O)OC(C)(C)C)C(=O)NCC(=O)OCc1ccccc1 (stereo not drawn) (Boc-[ξV]-Gly-OBn),-8.6% (inactive)
16,CCN(CC)C(=O)C1C(C=C(C)C)C1(C)C (stereo not drawn),-10.1% (inactive)
17,CCC/C(=C(\C)c1ccccc1)c1ccccc1,-11.5% (inactive)
18,CCCOCC(O)CNCCNCC(O)COCCC (stereo not drawn),-3.65% (inactive)
19,COc1ccc2c(=O)c(O)c(-c3ccccc3)oc2c1,15.2% (inactive)
20,CC1(C)OC(=O)N=C1c1ccc(F)cc1,-1.65% (inactive)
21,CCOC(=O)[C@H]1CSC[C@@H](C(=O)OC)N1,5.15% (inactive)
22,O=[N+]([O-])c1ccccc1C1N2CCCCC2[C@@H]2c3[nH]c4ccccc4c3CCN12 (stereo partly drawn),3.05% (inactive)
23,CCOC(=O)c1nc2ccc(C(F)(F)F)cc2[nH]c1=O,-11.8% (inactive)

# Test: NCI Yeast Anticancer Drug Screen. Data for the mlh1 rad18 strain (AID 175)
# Conditions: S. cerevisiae mlh1 rad18 strain growth inhibition; at 50.0 µM; active compounds read high
# How it was run: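 Growth inhibition of the yeast strain was measured after compound exposure and expressed relative to vehicle-treated controls. The strain carries defined defects in DNA damage repair.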
row,Structure (SMILES),growth inhibition
1,COC(=O)NCP(=O)(CNC(=O)OC)CNC(=O)OC,10.7% (inactive)
2,O=C(N/N=C/c1ccc(O)cc1)C1CCCO1 (stereo not drawn),-9.45% (inactive)
3,Cc1ccccc1NC(=O)C(=O)Cc1nc2ccccc2s1,20.4% (inactive)
4,NS(=O)(=O)c1ccc(Nc2c3ccccc3nc3ncccc23)cc1,16.9% (inactive)
5,CSc1ccc(Nc2ncnc(N)n2)cc1,14.6% (inactive)
6,CC1(C)OC1(C(=O)C=[N+]=[N-])c1ccccc1 (stereo not drawn),-29.4% (inactive)
7,COC(=O)CCc1c(C)[nH]c(C(=O)OC(C)(C)C)c1C,-3.05% (inactive)
8,COc1cc(NCCNCC(C)(C)C)c2ncccc2c1,0.5% (inactive)
9,N#CCCNC1CCCCC1,-0.25% (inactive)
10,CC(=NNC(=S)Nc1ccccc1)c1cccc(C(C)=NNC(=S)Nc2ccccc2)n1,6.4% (inactive)
11,CC12CCC(=O)C=C1CCC1C2C(=O)CC2(C)C1CCC2(O)C(=O)Cn1c(=O)[nH]cc(F)c1=O (stereo not drawn),2.3% (inactive)
12,COc1cc(C2c3cc4c(cc3OC(N3CCCCC3)C2C)OCO4)cc(OC)c1O (stereo not drawn),-9.25% (inactive)
13,CC(=O)NC(Cc1cc(I)c(OC(C)=O)c(I)c1)C(=O)O (stereo not drawn),-0.6% (inactive)
14,C=CCCC1CN2CCc3cc(OC)c(OC)cc3C2CC1=O (stereo not drawn),20.1% (inactive)
15,c1ccc2cc(SSc3ccc4ccccc4c3)ccc2c1,-4.85% (inactive)
16,CCCCCC(=C/c1ccccc1)/C=N/N1CCN(/N=C/C(=C/c2ccccc2)CCCCC)CC1,11.2% (inactive)
17,Cc1cc2nc(N3CCCCC3)n(C3OC(CO)C(O)C3O)c2cc1C (stereo not drawn),13.8% (inactive)
18,O=c1[nH]cc(SSc2c[nH]c(=O)[nH]c2=O)c(=O)[nH]1,12.9% (inactive)
19,O=C1CN(c2cccc(Cl)c2)C(=O)CN1CCN1CC(=O)N(c2cccc(Cl)c2)CC1=O,-32.2% (inactive)
20,COc1cc(OC)cc(N(C)Cc2cnc3nc(N)nc(N)c3c2C)c1,-3.45% (inactive)

row,Structure (SMILES),growth inhibition
1,Cc1ccc(S(=O)(=O)NNCCC#N)cc1,7.75% (inactive)
2,C1#CCSCC#CCSC1,24% (inactive)
3,Clc1ccc(/C=C/c2nc3ccccc3s2)cc1Cl,-16.2% (inactive)
4,Cc1c(NC=O)c(=O)n(-c2ccccc2)n1C,33.7% (inactive)
5,Nc1ncnc2c1ccn2C1OC2COP(=O)(O)OC2C1O (stereo not drawn),-15.1% (inactive)
6,CC(/C=C/C=C/C=C/C=C/C=C/C(O)=C1/C(=O)C(CCC(=O)O)N(C)C1=O)=C\C(C)C(OC1CC(O)C(O)C(C)O1)C(C)C (stereo not drawn),-2.65% (inactive)
7,COc1cccc(-c2nnc(-c3cccc(OC)c3)o2)c1,0.2% (inactive)
8,COc1ccc2c(C#N)cc3c4ccccc4ncc3c2c1,-10.8% (inactive)
9,CC(=O)CC(=O)NCc1ccccc1,5.15% (inactive)
10,CC(O)c1ccccc1Br (stereo not drawn),-21% (inactive)
11,O=C(NC(Cc1ccccc1)C(=O)O)c1ccccc1 (stereo not drawn),1.55% (inactive)
12,CC(C)C(NC(=O)OC(C)(C)C)C(=O)NCC(=O)OCc1ccccc1 (stereo not drawn) (Boc-[ξV]-Gly-OBn),-21.6% (inactive)
13,CCN(CC)C(=O)C1C(C=C(C)C)C1(C)C (stereo not drawn),7.55% (inactive)
14,CCC/C(=C(\C)c1ccccc1)c1ccccc1,33.3% (inactive)
15,CCCOCC(O)CNCCNCC(O)COCCC (stereo not drawn),7.3% (inactive)
16,COc1ccc2c(=O)c(O)c(-c3ccccc3)oc2c1,8.25% (inactive)
17,CC1(C)OC(=O)N=C1c1ccc(F)cc1,17.4% (inactive)
18,CCOC(=O)[C@H]1CSC[C@@H](C(=O)OC)N1,-4.9% (inactive)
19,O=[N+]([O-])c1ccccc1C1N2CCCCC2[C@@H]2c3[nH]c4ccccc4c3CCN12 (stereo partly drawn),8.3% (inactive)
20,CCOC(=O)c1nc2ccc(C(F)(F)F)cc2[nH]c1=O,-10% (inactive)
